Bioassay records (PubChem BioAssay)
TAG inh: triacylglycerol accumulation inhibition; inhibition, % at 12.5 µM; AID 651582; 0.66% of 230,000 active; H9c2 cells, Nile Red lipid (TAG) fluorescence; cells loaded with 200 µM oleic acid;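 active = pattern-corrected inhibition of lipid staining of at least 50% with the nuclear-stain viability signal not falling by more than 50%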;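 note: 0% = DMSO wells and 100% = triacsin C control wells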
MPTP inh: blocks calcium-induced mitochondrial swelling | AID 602449 | inhibition, % at 10 µM | isolated mouse mitochondria, Ca2+ swelling absorbance, 30 min | 1.4% of 360,000 active;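 active = inhibition of 50% or more, scaled per plate between neutral and stimulator controls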;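 note: 0% = DMSO wells given calcium and 100% = 1 mM EGTA wells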
NadD inh: blocks S. aureus nicotinate mononucleotide adenylyltransferase; purified NadD enzyme, colorimetric absorbance read-out; inhibition, % at 20 µM; 0.78% of 360,000 active; AID 602399; in the data active = inhibition above about 26%
aDG glyco act: increases alpha dystroglycan glycosylation | Pro5-aDG cells, alpha-DG glycosylation AlphaScreen (IIH6); 0% Pro5, 100% B10-LARGE cell signal | 0.22% of 360,000 active | activation, % at 10 µM | AID 624168;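 active = activation of at least 8% versus controls, or a plate z-score of at least 8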;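 note: Pro5 are CHO cells carrying HIG-tagged alpha-DG that lacks glycosylation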
Rh123 counter: mitochondrial membrane potential, counter-screen; shares compounds with MPTP inh; isolated mitochondria, Rhodamine 123 fluorescence; inhibition, % at 10 µM; 78% of 5,000 active; AID 624504; in the data active = inhibition above about 22%;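 note: 0% = DMSO vehicle and 100% = positive control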
MPTP abs DR: MPTP inhibition, dose response swelling confirmation; shares compounds with MPTP inh; isolated mitochondria swelling, absorbance; IC50, µM; 58% of 780 active; AID 651561; in the data active = IC50 below about 20 µM
MPTP cs DR: counter-screen for mitochondrial permeability transition pore inhibitors, dose response. 49% of 780 active. shares compounds with MPTP inh. IC50, µM. isolated mitochondria counterscreen, fluorescence read-out; in the data active = IC50 below about 80 µM
* hit, by the source's call; i = inactive; / = not tested or not shown. This is a sample that favours compounds with a hit; in the whole collection about 2.7% have one here.

SMILES | TAG inh | MPTP inh | NadD inh | aDG glyco act | Rh123 counter | others
COCCNC(=O)C1(C)CCCN(C(=O)c2ccccc2OC(F)(F)F)C1 (configuration not stated) | -18 | 0 | 3 | 0 | /
CCc1c(C)nc2ccc(Br)cc2c1Cl | 7 | 97* | -8 | 0 | 93*
COC(=O)[C@@]12C[C@@H](CC(=O)N3CCN(C(=O)c4ccco4)CC3)C(=O)N(Cc3ccc4c(c3)OCO4)C1=CCC(C)(C)C2 | / | 0 | / | 0 | /
COc1ccc(CN(CC(=O)NCc2ccccc2)C(=O)CCC(=O)Nc2nccs2)cc1 | / | 1 | 1 | 0 | /
CN(Cc1ccccc1)C(=O)[C@@H]1CCCN1C(=O)[C@@H]1CCCN1C(=O)c1cccc2ccccc12 | / | 0 | 3 | 0 | /
CCOC(=O)c1cnc2ccc(OCC)cc2c1NCc1ccccc1OC | / | 85* | -2 | 0 | 99*
Cc1cc(C(=O)CSc2nc3ccccc3[nH]2)c(C)n1Cc1ccco1 | / | 86* | 13 | 5 | 83*
CC(C)NC(=O)C1(C)CCN1C(=O)C1(c2ccccc2)CC1 (configuration not stated) | -8 | -1 | 1 | 0 | /
CN(C)C(=O)CSc1nc2ccccc2c(=O)[nH]1 | 16 | -4 | 1 | 0 | /
O=C(N[C@H]1C/C=C\C[C@@H](CC(=O)N(CCO)Cc2ccccc2)C(=O)NC[C@H](c2ccccc2)OC1=O)OCC1c2ccccc2-c2ccccc21 | 10 | 0 | 24 | 0 | /
O=S(=O)(Nc1nc2ccccc2s1)c1ccc(Cl)s1 | / | 78* | -1 | 0 | 80*
CCOCCCNC(=O)CSc1nnc(-c2ccc(S(=O)(=O)N3CCCC3)cc2)n1C | / | -2 | -1 | 0 | /
Cc1sc(NC(=O)CN2CCCC2)nc1-c1ccc2c(c1)CCN2C(=O)c1cccc(F)c1 | / | 59* | 16 | 2.7* | -15 | MPTP abs DR=i;MPTP cs DR=35*
Cc1cc2c(cc1C)CSC(c1ccc3ccccc3c1O)SC2 | 0 | 16 | 26 | 0 | /
CCOC(=O)c1ccc(NC(=O)CCc2nc(-c3ccccc3Cl)no2)cc1 | 13 | 89* | -16 | 2 | 76*
COc1ccccc1N1CCN(C(=O)c2ccc3nc(-c4ccco4)c(-c4ccco4)nc3c2)CC1 | 22 | 1 | 26 | 0 | /
O=C(CSc1ccc(C(F)(F)F)cc1[N+](=O)[O-])Nc1ccc2ccccc2c1 | / | 74* | 5 | 0 | 16 | MPTP abs DR=>100;MPTP cs DR=>80
O=C(COC(=O)COc1cccc(C(F)(F)F)c1)NC1CCCC1 | -12 | 0 | -1 | 0 | /
O=C(Nc1ccc(OC(F)F)c(Cl)c1)c1cccc(OC(F)F)c1 | / | 97* | -7 | 1 | 95*
COCC(=O)N(C)C[C@H]1N[C@@](C)(C(=O)OC)[C@H]2C(=O)N(Cc3ccccc3)C(=O)[C@@H]12 | -1 | -1 | -2 | 0 | /
CCOC(=O)c1ccc(S(=O)(=O)Nc2ccc3cn[nH]c3c2)cc1 | 27 | 55* | 4 | 1 | 39*
Cc1cc(C)n2c(=O)c3ccc(Cl)cc3nc2c1C#N | 7 | 2 | -2 | 0 | /
COC(=O)C(C(=O)OC)C1C=CCN(C(C)=O)C1 (configuration not stated) | -12 | 0 | 4 | 0 | /
Cc1ccc(C(C)C)c(OCc2ccc(C(=O)N/N=C/c3ccc(O)cc3O)cc2)c1 | / | 3 | 14 | 1 | /
CNc1nc(SCC(=O)Nc2ccc(Cl)c(Cl)c2)nc(N2CCOCC2)n1 | 5 | 1 | 0 | 0 | /
SMILES | TAG inh | MPTP inh | NadD inh | aDG glyco act | Rh123 counter | others
Cc1cccn2c(=O)c3cc(S(=O)(=O)c4ccccc4)c(=N)n(Cc4ccco4)c3nc12 | 18 | -2 | 2 | 0 | /
N#Cc1c(NCCN)nc(-c2ccco2)c2c1CCCC2 | 15 | 92* | 11 | 0 | -2 | MPTP abs DR=13*;MPTP cs DR=>80
COC(=O)c1cn[nH]c1NC(=S)Nc1ccc(Cl)c(Cl)c1 | / | 99* | 3 | 0 | 81*
CC[n+]1c(/C=C/c2ccc(N(C)C)cc2)ccc2ccccc21 | / | 141* | 15 | 1 | 55*
O=C1/C(=C/c2ccc(O)c(O)c2)SC(=S)N1Nc1ccccc1 | -10 | 101* | 1 | -1 | 56*
O=C1CC(=C(c2ccccc2)c2ccccc2)C(=O)N1CCCN1CCN(c2cccc(Cl)c2)CC1 | / | -1 | 2 | 2 | /
CCCC[C@@H]1CNCCN1CCc1cccc2ccccc12 | / | 65* | -4 | 3 | -10 | MPTP abs DR=12*;MPTP cs DR=>80
CC(C)(C)c1ccc(S(=O)(=O)Nc2ccc(Cc3ccncc3)cc2)cc1 | / | 73* | 2 | 2 | 74*
CC(C)CC(=O)NC(Nc1ccccc1F)C(Cl)(Cl)Cl (configuration not stated) | 6 | -5 | -6 | 0 | /
CCOc1ccc(CSC2=NCCN2)cc1[N+](=O)[O-] | 31 | 1 | -2 | 0 | /
Cc1ccccc1NC(=S)NC(NC(=O)COc1ccccc1)C(Cl)(Cl)Cl (configuration not stated) | 11 | 80* | 1 | 0 | 83*
CCOC(=O)c1ccc(NC(=O)Nc2ccc(Cl)cn2)cc1 | 7 | 15 | -1 | 0 | /
COc1cc(NC(=O)c2cc(-c3cccc(O)c3)on2)cc(OC)c1OC | -10 | 110* | 3 | 0 | 14 | MPTP abs DR=2.6*;MPTP cs DR=>80
COc1ccccc1Sc1nc(-c2ccccn2)ncc1OC | -21 | -1 | 4 | 4 | /
COc1ccc2c(c1)c(C(C)=O)c(C)n2CCc1ccccc1 | / | 67* | -11 | 0 | 76*
O=C(Nc1cccc(Cl)c1)C1C2CCC3C(CCC21)C3(Cl)Cl (configuration not stated) | / | 99* | -2 | 1 | 96*
Cc1sc2ncnc(N3CCN(S(=O)(=O)c4ccccc4)CC3)c2c1C | -35 | 94* | 2 | 3 | 89*
CCOc1cccc(CNCCO)c1OCc1ccc(Cl)cc1Cl | / | 94* | -5 | 3 | 2 | MPTP abs DR=4.5*;MPTP cs DR=20*
Cc1[nH]c2ccc(C(=O)OCC(=O)Nc3cccc(S(N)(=O)=O)c3)cc2c1C | 13 | 0 | -4 | 0 | /
Cc1ccc(N2C(=O)N(CC(=O)N3CCOCC3)C(=O)C2C)cc1 (configuration not stated) | -5 | -2 | -2 | 0 | /
CCCc1ccc(C(=O)NC(=O)c2ccccc2O)cc1 | -2 | 59* | 4 | 0 | 91*
CC(C)NC(=O)/C(C#N)=C/c1ccc(N(C)C)o1 | -13 | 1 | 4 | 0 | /
O=C(Nc1ccc2snnc2c1)Nc1cccc2ccccc12 | 29 | 106* | 6 | 1 | 69*
COc1ccc(-c2c[n+](CC(=O)OC3CC(C)CCC3C(C)C)c3n2CCC3)cc1 (configuration not stated) | 7 | 0 | 9 | 0 | /
CCC(C(=O)OCC(=O)Nc1cc(Cl)cc(Cl)c1)c1ccccc1 (configuration not stated) | / | 82* | -5 | 1 | 90*
COc1ccccc1CNS(=O)(=O)c1ccc(N2CCCC2)cc1Br | -33 | 1 | 2 | 0 | /
COC(=O)c1ccc(CN2C(=O)NC(Cc3c[nH]c4ccccc34)C2=O)cc1 (configuration not stated) | / | 82* | -2 | 0 | 18 | MPTP abs DR=i;MPTP cs DR=25*
Clc1ccc(OCCOCCN2CCc3ccccc3C2)c(Cl)c1 | / | 100* | -2 | 0 | -6 | MPTP abs DR=i;MPTP cs DR=31*
